Laboratory results as given in PMC7862700, “An all-to-all approach to the identification of sequence-specific readers for epigenetic DNA modifications on cytosine”.

What was measured:
Experiment in all cases: DAPPL (digital affinity profiling via proximity ligation, sequencing); 10 mM Tris-HCl pH 7.5, 50 mM NaCl, 1 mM DTT, 4% glycerol, room temperature, 30 min; GST-TFs on glutathione beads, 16-mer random dsDNA library, 0.1% formaldehyde crosslink after washing; high values mean tight binding
Conditions in all cases: protein: recombinant; tags: N-terminal GST; dsDNA, one strand shown
FLI1 = target: T1, FLI1 (Homo sapiens, UniProt Q01543 1-452)
T1 sequence: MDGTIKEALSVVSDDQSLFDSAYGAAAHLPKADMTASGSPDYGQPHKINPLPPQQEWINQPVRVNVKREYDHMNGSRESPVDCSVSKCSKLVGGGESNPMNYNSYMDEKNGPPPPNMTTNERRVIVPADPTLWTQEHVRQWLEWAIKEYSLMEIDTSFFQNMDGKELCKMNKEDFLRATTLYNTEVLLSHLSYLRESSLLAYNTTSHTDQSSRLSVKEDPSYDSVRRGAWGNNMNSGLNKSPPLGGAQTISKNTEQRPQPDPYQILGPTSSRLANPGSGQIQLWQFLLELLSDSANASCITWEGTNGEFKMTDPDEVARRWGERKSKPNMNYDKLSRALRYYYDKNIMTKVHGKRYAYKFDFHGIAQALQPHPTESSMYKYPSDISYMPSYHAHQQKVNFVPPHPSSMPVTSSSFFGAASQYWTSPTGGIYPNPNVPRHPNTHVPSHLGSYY
Procedure, shortened: (§1)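 GST fusions of human transcription factors were expressed in yeast and captured with glutathione beads. Once given DNA barcodes and pooled alongside a tag-only sample, they were incubated for 30 min at room temperature with 200 nmole of a random double-stranded 16-mer DNA library in Tris/NaCl/DTT/glycerol buffer, then washed, crosslinked (0.1% formaldehyde), proximity-ligated, PCR-amplified and sequenced on an Illumina NextSeq500. The binding signal of each hexamer is its read frequency for a factor divided by its frequency for the tag-only sample.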

ELK1 = target: T2, ELK1 (Homo sapiens, UniProt P19419 1-428)
T2 sequence: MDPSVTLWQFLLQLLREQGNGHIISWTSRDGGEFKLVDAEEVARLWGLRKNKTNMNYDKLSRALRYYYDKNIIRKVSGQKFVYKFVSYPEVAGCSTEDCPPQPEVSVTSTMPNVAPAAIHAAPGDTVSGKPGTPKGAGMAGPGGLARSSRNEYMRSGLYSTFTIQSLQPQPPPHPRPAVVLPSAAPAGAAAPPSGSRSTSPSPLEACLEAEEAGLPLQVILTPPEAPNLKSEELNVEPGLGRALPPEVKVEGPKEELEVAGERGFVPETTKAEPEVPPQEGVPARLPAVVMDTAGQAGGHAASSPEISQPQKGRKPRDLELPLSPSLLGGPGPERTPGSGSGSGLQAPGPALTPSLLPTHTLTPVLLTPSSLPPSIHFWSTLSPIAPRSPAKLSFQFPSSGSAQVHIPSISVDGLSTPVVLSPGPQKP
Procedure, shortened: as §1

GABPA = target: T3, GABPA (Homo sapiens, UniProt Q06546 1-454)
T3 sequence: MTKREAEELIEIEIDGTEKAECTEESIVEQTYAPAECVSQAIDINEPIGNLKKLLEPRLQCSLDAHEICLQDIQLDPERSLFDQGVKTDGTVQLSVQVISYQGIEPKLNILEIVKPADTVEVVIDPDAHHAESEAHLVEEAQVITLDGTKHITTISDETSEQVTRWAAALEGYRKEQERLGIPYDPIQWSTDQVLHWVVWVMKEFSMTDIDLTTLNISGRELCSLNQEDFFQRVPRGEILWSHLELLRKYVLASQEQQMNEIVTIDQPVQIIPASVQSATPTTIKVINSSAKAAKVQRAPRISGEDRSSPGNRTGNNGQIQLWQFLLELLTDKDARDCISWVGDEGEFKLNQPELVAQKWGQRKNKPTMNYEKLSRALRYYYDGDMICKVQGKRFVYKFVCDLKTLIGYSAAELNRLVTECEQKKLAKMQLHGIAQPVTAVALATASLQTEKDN
Procedure, shortened: as §1

ERG = target: T4, ERG (Homo sapiens, UniProt P11308 1-479)
T4 sequence: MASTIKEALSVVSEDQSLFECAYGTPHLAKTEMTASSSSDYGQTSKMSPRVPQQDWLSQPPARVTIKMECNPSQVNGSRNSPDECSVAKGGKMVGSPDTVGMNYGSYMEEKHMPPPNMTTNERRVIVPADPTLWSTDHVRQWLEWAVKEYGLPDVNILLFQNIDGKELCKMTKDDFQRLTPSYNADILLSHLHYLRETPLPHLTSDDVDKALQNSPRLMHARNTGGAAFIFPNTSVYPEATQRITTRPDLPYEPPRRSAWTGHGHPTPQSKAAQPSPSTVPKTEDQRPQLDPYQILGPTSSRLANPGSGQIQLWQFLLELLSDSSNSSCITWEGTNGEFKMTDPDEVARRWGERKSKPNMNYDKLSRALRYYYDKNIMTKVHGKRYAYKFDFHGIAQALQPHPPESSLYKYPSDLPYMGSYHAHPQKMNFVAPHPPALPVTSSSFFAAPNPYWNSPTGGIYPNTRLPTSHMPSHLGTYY
Procedure, shortened: as §1

ELF1 = ELF1 (Homo sapiens, UniProt P32519 1-619)
Sequence of ELF1 (P32519 whole entry): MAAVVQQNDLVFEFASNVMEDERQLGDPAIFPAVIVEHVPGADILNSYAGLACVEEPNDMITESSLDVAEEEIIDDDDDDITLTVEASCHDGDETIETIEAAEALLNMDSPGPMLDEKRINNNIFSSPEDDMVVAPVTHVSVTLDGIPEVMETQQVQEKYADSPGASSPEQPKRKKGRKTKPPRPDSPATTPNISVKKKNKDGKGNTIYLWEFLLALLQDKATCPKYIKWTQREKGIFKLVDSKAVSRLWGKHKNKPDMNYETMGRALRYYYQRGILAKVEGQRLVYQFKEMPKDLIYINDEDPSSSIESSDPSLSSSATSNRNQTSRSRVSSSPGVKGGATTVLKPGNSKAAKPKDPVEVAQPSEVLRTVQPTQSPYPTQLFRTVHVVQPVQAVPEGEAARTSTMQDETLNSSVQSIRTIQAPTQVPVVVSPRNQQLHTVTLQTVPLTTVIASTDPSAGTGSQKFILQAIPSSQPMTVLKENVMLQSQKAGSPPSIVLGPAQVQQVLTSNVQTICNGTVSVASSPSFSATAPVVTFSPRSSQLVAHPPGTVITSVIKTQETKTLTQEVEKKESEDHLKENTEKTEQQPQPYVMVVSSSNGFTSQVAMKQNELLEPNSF
Procedure, shortened: as §1

EHF = target: T5, EHF (Homo sapiens, UniProt Q9NZC4 1-300)
T5 sequence: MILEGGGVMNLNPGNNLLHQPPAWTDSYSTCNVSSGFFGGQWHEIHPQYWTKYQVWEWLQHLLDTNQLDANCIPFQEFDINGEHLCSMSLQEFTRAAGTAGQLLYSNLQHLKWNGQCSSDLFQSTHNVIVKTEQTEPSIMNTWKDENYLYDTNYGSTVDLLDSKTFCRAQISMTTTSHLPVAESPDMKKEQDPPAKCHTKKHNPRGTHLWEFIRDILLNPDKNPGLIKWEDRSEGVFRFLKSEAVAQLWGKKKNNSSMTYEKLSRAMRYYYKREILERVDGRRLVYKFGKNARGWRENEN
Procedure, shortened: as §1

SPI1 = SPI1 (Homo sapiens, UniProt P17947 1-270)
Procedure, shortened: as §1

SPIB = SPIB (Homo sapiens, UniProt Q01892 1-262)
Sequence of SPIB (Q01892 whole entry): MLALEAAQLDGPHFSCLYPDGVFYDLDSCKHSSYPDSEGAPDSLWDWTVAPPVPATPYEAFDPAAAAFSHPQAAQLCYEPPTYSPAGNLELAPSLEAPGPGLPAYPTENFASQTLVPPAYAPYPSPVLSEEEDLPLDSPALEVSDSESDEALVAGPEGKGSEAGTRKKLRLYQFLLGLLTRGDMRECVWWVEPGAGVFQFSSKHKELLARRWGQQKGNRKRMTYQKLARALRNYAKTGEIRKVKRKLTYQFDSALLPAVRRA
Procedure, shortened: as §1

ELK3 = target: T6, ELK3 (Homo sapiens, UniProt P41970 1-407)
T6 sequence: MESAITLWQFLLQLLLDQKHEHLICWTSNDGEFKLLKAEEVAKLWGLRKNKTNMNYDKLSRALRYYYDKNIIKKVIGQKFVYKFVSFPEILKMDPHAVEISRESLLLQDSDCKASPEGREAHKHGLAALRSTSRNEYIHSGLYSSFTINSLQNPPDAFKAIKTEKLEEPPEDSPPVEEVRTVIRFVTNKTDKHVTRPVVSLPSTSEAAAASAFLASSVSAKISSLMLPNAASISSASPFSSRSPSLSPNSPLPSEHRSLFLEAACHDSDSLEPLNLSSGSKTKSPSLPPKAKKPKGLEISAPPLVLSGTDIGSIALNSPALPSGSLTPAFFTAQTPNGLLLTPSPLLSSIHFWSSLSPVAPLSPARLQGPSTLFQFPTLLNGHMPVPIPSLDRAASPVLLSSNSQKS
Procedure, shortened: as §1

Sequence: CCCCCC
- binding signal (FLI1): 1.03 fold enrichment (6-mer frequency, TF over GST control)
- binding signal (ELK1): 1.04 fold enrichment (6-mer frequency, TF over GST control)
- binding signal (GABPA): 1.08 fold enrichment (6-mer frequency, TF over GST control)
- binding signal (ERG): 1.07 fold enrichment (6-mer frequency, TF over GST control)
- binding signal (ELF1): 1.08 fold enrichment (6-mer frequency, TF over GST control)
- binding signal (EHF): 1.06 fold enrichment (6-mer frequency, TF over GST control)
- binding signal (SPI1): 1.07 fold enrichment (6-mer frequency, TF over GST control)
- binding signal (SPIB): 1.1 fold enrichment (6-mer frequency, TF over GST control)
- binding signal (ELK3): 1.12 fold enrichment (6-mer frequency, TF over GST control)
